Measured values: PubChem BioAssay (NCATS)
Results filed as inconclusive are left out. The source made the active and inactive calls. Calls follow the shape of the dose curve; as a rule, active = well fitted curve in the direction sought with a large enough effect; inconclusive = small, poorly fitted or top-dose-only effect, or another doubt; inactive = no such curve, though single readings can be large; an effect the other way counts as inactive or inconclusive.

Key:
[1] = qHTS to identify inhibitors of the type 1 interferon - major histocompatibility complex class I in skeletal muscle: primary screen against the NCATS Pharmaceutical Collection (AID 1347407);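 also: luminescence of HiBiT knocked into endogenous HLA-B as interferon-induced MHC class I level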
Method in brief: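 HLA-B HiBiT myoblasts, dexamethasone-free growth medium + 4 ng/ml IFN-b; compounds pinned 1 h after seeding, […] from 46 uM; 24 h, 37 C, 5% CO2; lytic HiBiT detection, 10 min RT, luminescence.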

[2] = molecular target: Protein phosphatase 1D (Homo sapiens) (UniProt O15297); experiment: RapidFire Mass Spectrometry qHTS Assay for Modulators of WT P53-Induced Phosphatase 1 (WIP1) (AID 1347424);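 also: amount of dephosphorylated VEPPL-S-QETFS peptide product formed by WIP1; series mostly up to about 63 µM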
Sequence of Protein phosphatase 1D (Homo sapiens) (O15297 whole entry, looked up): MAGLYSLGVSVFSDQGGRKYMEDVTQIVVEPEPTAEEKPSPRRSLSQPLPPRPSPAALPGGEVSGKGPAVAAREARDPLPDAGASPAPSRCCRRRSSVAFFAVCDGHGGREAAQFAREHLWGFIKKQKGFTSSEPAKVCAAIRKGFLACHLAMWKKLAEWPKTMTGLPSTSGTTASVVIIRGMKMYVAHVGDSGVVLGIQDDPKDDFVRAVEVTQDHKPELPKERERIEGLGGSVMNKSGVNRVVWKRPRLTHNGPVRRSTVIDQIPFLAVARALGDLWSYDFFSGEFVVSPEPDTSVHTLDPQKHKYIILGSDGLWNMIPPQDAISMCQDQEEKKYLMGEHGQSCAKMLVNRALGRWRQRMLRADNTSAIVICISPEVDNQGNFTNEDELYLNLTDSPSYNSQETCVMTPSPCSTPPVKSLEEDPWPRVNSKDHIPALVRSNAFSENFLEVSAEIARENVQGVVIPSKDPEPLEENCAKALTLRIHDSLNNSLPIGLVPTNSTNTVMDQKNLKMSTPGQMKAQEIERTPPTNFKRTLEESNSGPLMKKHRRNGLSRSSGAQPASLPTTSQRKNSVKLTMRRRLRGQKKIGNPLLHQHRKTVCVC
Method in brief: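 10 nM WIP1 preincubated with compounds 1 hr at room temperature in pH 7.5 Tris buffer with 30 mM MgCl2, 1 mM TCEP; 2 uM VEPPL-pS-QETFS phosphopeptide for 5 min, formic acid quench; dephosphorylated product quantified by RapidFire MS against labelled standard.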

[3] = molecular target: Protein phosphatase 1D (Homo sapiens) (UniProt O15297); experiment: Rhodamine-PBP qHTS Assay for Modulators of WT P53-Induced Phosphatase 1 (WIP1) (AID 1347425)
Method in brief: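 WIP1 (5 nM final) was preincubated with compound for 1 hour at room temperature. It then dephosphorylated 10 uM VEPPL-pS-QETFS peptide in Tris-HCl pH 7.5 with 30 mM MgCl2. Released Pi was detected by 10 uM Rh-PBP fluorescence (ex 525/em 598 nm) read at 1-min intervals for 11 min, as delta f1 - f0.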

[4] = Primary qHTS for inhibitors of La Crosse Virus (LACV) - induced cell death in SH-SY5Y cells (AID 1508616);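 also: top concentration of the series differs between compounds; higher means more rescue of cells from virus-induced death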
Method in brief: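 SH-SY5Y cells (6000/well) plated 24 h, then given compounds by pin transfer and LACV at 0.01 MOI for 6 days at 37C. Viability measured by ATPLite luminescence, normalized to infected DMSO and uninfected DMSO.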

[5] = molecular target: Calcium and integrin-binding protein 1 (Homo sapiens) (UniProt Q99828); experiment: Primary qHTS for Identification of Calcium Integrin Binding Protein 1 (CIB1) Competitor (AID 1508620);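 also: GST tagged CIB1 binding a fluorescein labelled alphaIIb integrin peptide tracer; top concentration of the series differs between compounds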
Sequence of Calcium and integrin-binding protein 1 (Homo sapiens) (Q99828 whole entry, looked up): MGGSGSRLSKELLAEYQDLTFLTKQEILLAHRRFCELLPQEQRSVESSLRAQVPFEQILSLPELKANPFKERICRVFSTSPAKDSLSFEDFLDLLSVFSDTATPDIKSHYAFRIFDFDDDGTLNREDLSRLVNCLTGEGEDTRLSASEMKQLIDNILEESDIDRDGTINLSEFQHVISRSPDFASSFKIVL
Method in brief: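 Fluorescence polarization competition: GST-tagged CIB1 (1 uM final) preincubated with compound 15 min at room temperature, then FITC-labelled alphaIIb peptide (100 nM final) added. After 15 min at room temperature, polarization read at Ex 480/Em 540.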

[6] = Inflammasome Signaling qHTS Counterscreen: IL-1-beta AlphaLISA counterscreen against the NCATS CANVASS Library (AID 1347381);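 also: cell-free check with purified IL-1β in medium and no THP-1 cells; series mostly up to about 57 µM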
Method in brief: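 Cell-free interference check: compounds added to medium spiked with 4 pg purified IL-1β. Anti-IL-1β acceptor beads (6 ug/mL) with 0.6 nM biotinylated antibody added for 1 h at RT, then streptavidin donor beads (24 ug/mL) for 30 min in the dark. AlphaLISA read at 680/615 nm.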

[7] = Cytotoxicity qHTS for assessment of Hepg2 cells membrane integrity screened against the NCATS CANVASS Library (AID 1347387)
Method in brief: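 HepG2 cells (2000/well) attached overnight, then exposed 5 hr at 37C to compounds in an 11-point series (0.59 nM - 46 uM final). LDH release from damaged membranes read fluorometrically (CytoTox-ONE; 560/590 nm) after 10 min at room temperature.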

[8] = qHTS for Activators of p53 Stress Response Pathway screened against the NCATS CANVASS Library (AID 1347388)
Method in brief: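 p53RE-bla HCT-116 cells (4000/well) were pre-incubated for 5 h, then treated with compound (11 points) for 16 h at 37C. After 2 h with CCF4, the 460/530 nm ratio gave reporter activation; CellTiter-Glo measured viability.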

[9] = qHTS assay for small molecule disruptors of mitochondrial membrane potential screened against the NCATS CANVASS Library (AID 1347389); also: series mostly up to about 46 µM; nearly all actives have a fitted effect of over 60% in size
Method in brief: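 HepG2 cells (2,000/well) plated overnight, then exposed to compounds in 11-point qHTS series for 1 h at 37C before 30 min Mito-MPS dye; depolarization read as fall in red aggregate (590 nm) to green monomer (535 nm) fluorescence.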

[10] = Secretion counterscreen for inhibitors of the SERCaMP assay screened against the NCATS CANVASS Library (AID 1347390);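 also: light from luciferase secreted into medium read as a measure of general secretion; series mostly up to about 77 µM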
Method in brief: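 Luminescence from constitutively secreted GLuc in SH-SY5Y-GLuc STOP cells, read after coelenterazine addition, served as read-out. Compounds tested 0.001 - 77 uM for 20 h at 37C; Brefeldin A as positive control.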

[11] = qHTS for activators of Nrf2/ARE signaling pathway screened against the NCATS CANVASS Library (AID 1347391); also: nearly all actives have a fitted effect of over 60% in size
Method in brief: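 ARE-bla HepG2 beta-lactamase reporter cells exposed to compounds for 16 h at 37C; CCF4 substrate 2 h, fluorescence at ex 405 nm, em 460/530 nm. Viability by CellTiter-Glo luminescence.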

[12] = qHTS for activators of dead-cell proteases activity screened against the NCATS CANVASS Library (AID 1347392);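 also: luminescence from protease leaking out of membrane-damaged cells cleaving impermeant substrate; rising signal means more cytotoxicity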
Method in brief: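 HepG2 cells, 2000/well, attached 18 h at 37C, then exposed to compounds (11-point qHTS) for 5 h. Dead-cell protease release read as luminescence from cell-impermeant AAF-aminoluciferin substrate after 15 min at room temperature.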

[13] = qHTS for inhibitors of ER calcium dysfunction: SERCaMP assay screened against the NCATS CANVASS Library (AID 1347393);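 also: series mostly up to about 77 µM; lower secreted reporter signal means inhibitor of ER calcium depletion; nearly all actives have a fitted effect of over 40% in size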
Method in brief: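 SH-SY5Y GLuc-SERCaMP, 1000 cells/well, 4 h attach; cpd 16 h, 37C/5% CO2; thapsigargin (added as 6x 600 nM) 4 h; coelenterazine; luminescence. Reduced reporter release = ER Ca stabilization.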

[14] = Vero-766 cells viability qHTS against the NCATS CANVASS Library: Counterscreen for Zika virus inhibition assay (AID 1347394); also: series mostly up to about 46 µM; nearly all actives have a fitted effect of over 60% in size
Method in brief: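 CellTiter-Glo luminescence, lower signal indicating cytotoxicity. Vero 766 cells without Zika virus, 1000 cells/well, plated overnight, then treated 72 h at 37C across an 11-point series.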

[15] = qHTS for inhibitors of Wild type Zika virus screened against the NCATS CANVASS Library (AID 1347396);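 also: ATP luminescence of surviving cells so rescue from viral cell killing; series mostly up to about 46 µM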
Method in brief: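 Vero 766 (African green monkey) cells, 1000 per well, attached overnight, then compounds were added in an 11-point series before wild-type Zika virus infection. After 72 h at 37C, cell viability was read as CellTiter Glo luminescence.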

[16] = Viability qHTS for inhibitors of the SERCaMP assay screened against the NCATS CANVASS Library (AID 1347400); also: series mostly up to about 92 µM; nearly all actives have a fitted effect of over 70% in size
Method in brief: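 SH-SY5Y-GLuc SERCaMP MJH297-derived cells, 1000/well, plated 4 h, then exposed to compounds in an 11-point qHTS series for 48 h at 37C. Viability read as CellTiter-Glo luminescence.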

[17] = Redox Reaction Profiling qHTS: Assay Interference Panel against the NCATS CANVASS Library (AID 1347401)
Method in brief: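 Compounds in 11-point series incubated with 5 uM resazurin and 200 uM DTT in 50 mM HEPES pH 7.3, 50 mM NaCl. Resorufin fluorescence (Ex 525/Em 598) read before and after 15 min in the dark.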

[18] = qHTS to identify inhibitors of the type 1 interferon - major histocompatibility complex class I in skeletal muscle: primary screen against the NCATS Mechanism Interrogation Plate v5.0 (MIPE) Libary (AID 1347411); also: nearly all actives have a fitted effect of over 65% in size
Method in brief: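 Immortalized human myoblasts (C25cl48) with HiBit knocked into endogenous HLA-B*08:01 were stimulated with 4 ng/ml IFN-beta and given compounds in 11-point 1:3 titration from 46 uM. After 24 h at 37 C, lytic HiBiT luminescence was read.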

[19] = molecular target: Calcium and integrin-binding protein 1 (Homo sapiens) (UniProt Q99828); experiment: Confirmatory qHTS for Identification of Calcium Integrin Binding Protein 1 (CIB1) Competitor (AID 1508617); also: nearly all actives have a fitted effect of over 65% in size
Method in brief: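 FP competition: CIB1-GST (1 uM final) in 5 mM HEPES pH 7.4, 125 mM NaCl, 5 mM CaCl2, 0.01% Tween20 preincubated 15 min RT with compounds (up to 114 uM), then FITC-alphaIIb peptide (100 nM), 15 min RT; Ex 480/Em 540.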

Measured: outcome

O=C(O)c1ccccc1C(=O)Nc1ccc(S(=O)(=O)Nc2nccs2)cc1
inactive: [1] | [2] | [3] | [4] | [5]

CC(C)CCCC(C)CCCC(C)CCCCC(C)CCCC(C)CCCC(C)C (configuration not stated)
inactive: [1] | [2] | [3] | [4] | [5]

O=C1c2cccc(O)c2C(=O)c2c(O)cccc21
inactive: [1] | [2] | [3] | [4]

C[C@@H]1O[C@@H](OC[C@H]2O[C@@H](Oc3c(-c4ccc(O)c(O)c4)oc4cc(O)cc(O)c4c3=O)[C@H](O)[C@@H](O)[C@@H]2O)[C@H](O)[C@H](O)[C@H]1O
not listed: [1] | [4] | [18] | [19]
inactive: all other assays above

O=C(O)CCC(=O)O
inactive: [1] | [2] | [3] | [4]

FC(F)(F)C(Cl)Br (configuration not stated)
inactive: [1] | [2] | [3] | [4] | [5]

CC(=O)Nc1ccc(C(=O)O)cc1
inactive: [1] | [2] | [3] | [4] | [5]

COc1ccc(-c2cc(=O)c3c(O)cc(O[C@@H]4O[C@H](CO[C@@H]5O[C@@H](C)[C@H](O)[C@@H](O)[C@H]5O)[C@@H](O)[C@H](O)[C@H]4O)cc3o2)cc1O
inactive: [1] | [2] | [3]

C[C@@H](c1ncncc1F)C(O)(Cn1cncn1)c1ccc(F)cc1F (some centres not stated)
inactive: [1] | [2] | [3] | [4] | [5]

CCOC(=O)[C@H](CCc1ccccc1)N[C@@H](C)C(=O)N1CCC[C@H]1C(=O)O
inactive: [1] | [18] | [2] | [3] | [4] | [5]

CC1(C)S[C@@H]2[C@H](N=CN3CCCCCC3)C(=O)N2[C@H]1C(=O)O
inactive: [1] | [2] | [3] | [4] | [5]

O=C(O)Cc1ccc(CCNS(=O)(=O)c2ccc(Cl)cc2)cc1
inactive: [1] | [2] | [3] | [4] | [19]

Cc1ccsc1C(=CCCN1CCC[C@@H](C(=O)O)C1)c1sccc1C
inactive: [1] | [18] | [3] | [4] | [5]

Nc1ncnc(Nc2ccccc2)n1
inactive: [1] | [2] | [3] | [4] | [5]

CC(N)CCCC(C)(C)O (configuration not stated)
inactive: [1] | [2] | [3] | [4] | [5]

Cc1ccccc1N=Nc1ccc(N=Nc2c(O)ccc3ccccc23)c(C)c1
inactive: [1] | [2] | [3] | [4] | [5]

Cc1cc(-n2nc3ccc(Cl)cc3n2)c(O)c(C(C)(C)C)c1
inactive: [1] | [2] | [3] | [4] | [5]

CC[N+](C)(CC)CCOC(=O)C1c2ccccc2Oc2ccccc21
inactive: [1] | [2] | [3] | [4] | [5]

CCCOC(=O)c1ccc(N)cc1
inactive: [1] | [2] | [3] | [4] | [5]

CC(=O)N(CC(O)CN(C(C)=O)c1c(I)c(C(=O)NCC(O)CO)c(I)c(C(=O)NCC(O)CO)c1I)c1c(I)c(C(=O)NCC(O)CO)c(I)c(C(=O)NCC(O)CO)c1I (configuration not stated)
inactive: [1] | [2] | [3] | [4] | [5]

C[C@@H]1CCC[C@H](C)N1
inactive: [1] | [2] | [3] | [4] | [5]

O=C1C(c2[nH]c3ccccc3c2O)=Nc2ccccc21
inactive: [1] | [2] | [3] | [4] | [5]

CC(C)(C)NCC(O)COc1cccc2c1CCC(=O)N2 (configuration not stated)
inactive: [1] | [2] | [3] | [4] | [5]

Cc1c(I)c(=O)n(-c2ccccc2)n1C
inactive: [1] | [2] | [3] | [4] | [5]

Cc1[nH]c(C)c(Cl)c(=O)c1Cl
inactive: [1] | [2] | [3] | [4] | [5]

CCN1CC(CCN2CCOCC2)C(c2ccccc2)(c2ccccc2)C1=O (configuration not stated)
inactive: [1] | [2] | [3] | [4] | [5]

CC(=O)N(CC(O)CO)c1c(I)c(C(=O)NCC(O)CO)c(I)c(C(=O)NCC(O)CO)c1I (configuration not stated)
inactive: [1] | [2] | [3] | [4] | [5]

OCC(O)CS (configuration not stated)
inactive: [1] | [2] | [3] | [4] | [5]

NC(N)=NS(=O)(=O)c1ccc(N)cc1
inactive: [1] | [2] | [3] | [4] | [5]

CN1CC(=O)NC1=N
inactive: [1] | [2] | [3] | [4] | [5]
